Laboratory results reported in PubChem BioAssay AID1209 (Sanford-Burnham Center for Chemical Genomics, 2008).
“And” between values parts separate entries of the source, which are not always exact repeats. Equal entries are not always repeated. Out of some 190,000 compounds screened, about 810 (0.43%) were called active. The entries come from a sample that favours actives as a whole. A number with no mark means an inactive call. No stated cut-off is given here; in the data, active means inhibition above about 50%; inactive means the rest.

biological target: Mannose-6-phosphate isomerase (Homo sapiens) (UniProt P34949); experiment: MPI enzyme activity inhibition – biochemical, fluorescence intensity, coupled assay, primary screen (AID 1209); conditions: purified PMI enzyme, at 20 µM, hits give high values;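 further: plate controls were DMSO vehicle for no effect and wells lacking substrate for full effect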
Sequence (P34949 whole entry, looked up): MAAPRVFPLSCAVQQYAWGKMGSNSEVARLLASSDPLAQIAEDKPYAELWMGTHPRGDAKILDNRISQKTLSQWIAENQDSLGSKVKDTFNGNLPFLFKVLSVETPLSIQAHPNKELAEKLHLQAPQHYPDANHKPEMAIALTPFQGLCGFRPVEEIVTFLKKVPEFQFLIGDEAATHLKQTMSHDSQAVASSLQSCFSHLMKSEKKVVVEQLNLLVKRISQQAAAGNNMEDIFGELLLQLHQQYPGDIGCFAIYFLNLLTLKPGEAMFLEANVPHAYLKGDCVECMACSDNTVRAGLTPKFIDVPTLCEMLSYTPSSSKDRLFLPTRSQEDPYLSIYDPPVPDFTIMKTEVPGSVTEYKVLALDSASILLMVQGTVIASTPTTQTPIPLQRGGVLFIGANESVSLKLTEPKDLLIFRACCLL

| SMILES | inhibition |
| --- | --- |
| Cc1ccc2c(c1)CCCN2C(=O)c1ccco1 | 0.8% |
| O=C(/C=C/c1ccc(O)c(O)c1)c1ccc(S(=O)(=O)N2CCCCCC2)cc1 | 66% (active) |
| CCC1CCCCN1C(=O)COc1cccc2c1CCN(C)C2=O (stereo unspecified) | -3.6% |
| COc1ccc2c(c1)c(=O)c(C(=O)c1ccc(C)cc1)cn2CC(=O)Nc1ccc(F)cc1 | 3.6% |
| COc1ccccc1N1C(=N)S/C(=C\c2ccc(-c3ccccc3C(=O)O)o2)C1=O | -36.9% |
| C=CCn1c(SCC(=O)Nc2nc(C)cs2)nnc1C(NC(=O)c1ccccc1)C(C)C (stereo unspecified) | 5.4% |
| Cc1csc(NC(=O)CSc2nc3ccccc3c(=O)[nH]2)n1 | 0.4% |
| c1cnc2c(c1)ccc1cccnc12 | 5.7% and 24.3% |
| CC1OC(OCC2OC(Oc3c(-c4ccc(O)cc4)oc4cc(O)cc(O)c4c3=O)C(O)C(O)C2O)C(O)C(O)C1O (stereo unspecified) | 4.8% |
| COc1cc(C(=O)O)nc2ccccc12 | 26.7% |
| O=C1CCc2cc(S(=O)(=O)N3CCN(c4ccccc4F)CC3)ccc2N1 | 6% |
| COc1ccc2c(c1)CC/C2=N\OC(=O)c1ccccc1C | -5% |
| COc1cc(CC(=O)OCC(=O)Nc2cc([N+](=O)[O-])ccc2F)cc(OC)c1OC | 2.7% |
| COc1ccc(CCNC(=O)CSc2ccc3ccccc3c2)cc1OC | 1.7% |
| O=C(N1CCCCCC1)n1c(Cc2ccccc2)nc2ccccc21 | -0.4% |
| COc1ccc(CC(=O)N2CCN(C(=O)Cc3ccc(OC)cc3)CC2)cc1 | 7.3% |
| O=C(NCCc1c[nH]c2ccccc12)C(=O)NCC1OCCN1S(=O)(=O)c1ccc(Cl)cc1 (stereo unspecified) | 10% |
| Cc1ccc2c(c1)n([O-])c1c([n+]2=O)CCCC1 | 17.7% |
| Cc1ccc(C2=NN(C(=S)Nc3ccccc3)C(c3ccco3)C2)cc1 (stereo unspecified) | 8.2% |
| Cc1ccc(Cl)cc1NC(=O)N[C@@H](C)C(=O)O | -0.2% |
| COc1cccc(-c2nnc(NC(=O)Cc3cccs3)s2)c1 | -3% |
| Cn1cc(CNCc2cnc3ccccn23)c(-c2ccc(Oc3ccccc3)cc2)n1 | 4.9% |
| Cc1ccc(NC(=S)Nc2cccc3cnccc23)cc1 | 80.1% (active) |

| SMILES | inhibition |
| --- | --- |
| CC(C)(CNS(C)(=O)=O)SCc1ccc(Cl)cc1 | -12.2% |
| CCn1c(COc2cccc3ccccc23)nnc1SCC(=O)OC1CCCCC1 | 17.8% |
| Cc1cc(-c2nsc(=O)o2)c(S(C)(=O)=O)s1 | 53.2% (active) |
| COC(=O)c1ccc2c(c1)C(C)(C)C(/C=C/c1ccc(OC)c(OC)c1OC)=[N+]2C | 91.8% (active) |
| CC(C)(C)NC(=O)COc1ccc(CNc2ccc3[nH]c(=O)[nH]c3c2)cc1 | 62.2% (active) |
| Cc1nn(Cc2ccc(F)cc2)c(C)c1NC(=O)c1cc2ncc(Br)cn2n1 | 6.4% |
| Oc1ccc(Br)cc1/C=N/N1CCN(Cc2ccccc2)CC1 | 6.6% |
| COc1ccc(CNC(=O)C/C(C)=N/NC(=O)Cc2ccc(OC)cc2)cc1 | -4% |
| CCC1Oc2ccc(C)cc2N(CC(=O)NCc2ccco2)C1=O (stereo unspecified) | 6.6% |
| Cc1csc(SCC(=O)NC(=O)NC2CCCC2)n1 | 5.2% |
| COc1ccccc1NS(=O)(=O)c1cccc(NC(=O)c2ccc3ccccc3n2)c1 | 17.4% |
| Cc1cc(C)c2nc3s/c(=C/c4ccccc4)c(=O)n3c2c1 | 57.6% (active) |
| CCCn1c(CNC(=O)c2ccccc2)nc2ccccc21 | 0.8% |
| Cc1ccc(C)c(N(CC(=O)N/N=C/c2ccc(-c3ccc([N+](=O)[O-])cc3)o2)S(=O)(=O)c2ccccc2)c1 | 10.6% |
| CN(C)c1ccc(N=Cc2ccco2)cc1 | 44.6% |
| Cc1nc2cc3c(cc2c(C)c1C(=O)OC(C)C)OCO3 | -5.2% |
| CCC(C)(C)n1nnnc1C(c1ccc(O)cc1)N1CCc2ccccc2C1 (stereo unspecified) | 12.2% |
| COc1cc(CNc2ccc3[nH]c(=O)[nH]c3c2)cc(Br)c1OCC(=O)NC(C)(C)C | 29.5% |
| CNc1nc(-c2ccccc2)[n+](-c2ccc(C)cc2)s1 | 89.5% (active) |
| O=C(NCc1ccncc1)c1ccc(N2CCCC2)c([N+](=O)[O-])c1 | 72.1% (active) |
| CCN(c1ccccc1)S(=O)(=O)c1ccc(OC)c(NC(=O)CNC)c1 | 7.5% |
| COc1ccc(-c2noc(CN(C(=O)C(C)(C)C)C(C)C)n2)cc1 | 15.9% |
| Clc1ccc(-c2nn3c(-c4ccccn4)nnc3s2)c(Cl)c1 | -4.5% |
